Experimental data: PubChem BioAssay (NCI)
About 83,000 compounds went through this panel and 20% of them were active in at least one assay; those are over-represented in the sample as a whole.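 Negative percent growth values reflect cell death: -40 means 40% of the cells present at the start died, and -100 means all died.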 Values without a mark were called inactive. The source made the active and inactive calls. How the source made its calls: active means growth percent below 10; inactive means the rest.

Tests used:
Assay in all cases: NCI-60 one-dose screen, 48 h (100 = growth as untreated, 0 = no growth, -100 = all killed)
Conditions in all cases: 10 µM unless noted
NCI-H23 lung = tested on: NCI-H23 lung
NCI-H226 lung = tested on: NCI-H226 lung
NCI-H322M lung = tested on: NCI-H322M lung
HOP-62 NSCLC = tested on: HOP-62 NSCLC
NCI-H460 lung = tested on: NCI-H460 lung
HOP-92 NSCLC = tested on: HOP-92 NSCLC
NCI-H522 lung = tested on: NCI-H522 lung
A549/ATCC NSCLC = tested on: A549/ATCC NSCLC
786-0 renal = tested on: 786-0 renal
COLO 205 colon = tested on: COLO 205 colon
DU-145 prostate = tested on: DU-145 prostate
K-562 leukemia = tested on: K-562 leukemia
MALME-3M melanoma = tested on: MALME-3M melanoma
MDA-MB-231 breast = tested on: MDA-MB-231 breast
RXF 393 renal = tested on: RXF 393 renal
SF-268 CNS = tested on: SF-268 CNS
SF-295 CNS = tested on: SF-295 CNS
SF-539 CNS = tested on: SF-539 CNS
UACC-257 melanoma = tested on: UACC-257 melanoma
M14 melanoma = tested on: M14 melanoma

SMILES	growth (NCI-H23 lung)	growth (NCI-H226 lung)	growth (NCI-H322M lung)	growth (HOP-62 NSCLC)	growth (NCI-H460 lung)	growth (HOP-92 NSCLC)	growth (NCI-H522 lung)	growth (A549/ATCC NSCLC)	growth (786-0 renal)	growth (COLO 205 colon)	growth (DU-145 prostate)	growth (K-562 leukemia)	growth (MALME-3M melanoma)	growth (MDA-MB-231 breast)	growth (RXF 393 renal)	growth (SF-268 CNS)	growth (SF-295 CNS)	growth (SF-539 CNS)	growth (UACC-257 melanoma)	growth (M14 melanoma)
O=[N+]([O-])c1ccc([Se]C2CCCCC2Cl)c([N+](=O)[O-])c1 (stereo not given)	40.3%	73.5%	55.7%	7.16% (active)	57.7%	53.8%	63.3%	45.5%	128%	102%	82.1%	105%	69.8%	61.7%	67.7%	14.3%	-41.3% (active)	-87.3% (active)	59.2%	40.2%
CNC(=O)Oc1ccc(N(C)C)cc1C(C)C	103%	92.6%	91.1%	99.5%	107%	100%	92.2%	94.9%	102%	115%	101%	129%	72.1%	103%	73.8%	101%	118%	89.7%	105%	97.2%
Fc1c[c-]c(-c2ccccn2)c(F)c1.[CH3-].[Pt+2].c1ccc([PH+](c2ccccc2)c2ccccn2)cc1	0.331% (active)	-53.6% (active)	19.4%	22.3%	3.22% (active)	-25.6% (active)	-37.9% (active)	11.5%	-1.65% (active)	-31.5% (active)	15.9%	4.86% (active)	-75.5% (active)	-70.6% (active)	-64.8% (active)	22.8%	5.67% (active)	-46.7% (active)	0.865% (active)	-30.4% (active)
CC(C)[C@]12O[C@H]1[C@@H]1O[C@]13[C@]1(O[C@H]1C[C@H]1c4c(C(=O)c5ccccc5)oc(OC(=O)c5ccccc5)c4CC[C@@]13C)[C@@H]2O	-14.9% (active)	-12.8% (active)	9.46% (active)	-0.399% (active)	9.07% (active)	-9.38% (active)	-39.6% (active)	1.72% (active)	1.31% (active)	-57% (active)	0.787% (active)	-12.5% (active)	-59.1% (active)	34.3%	-81.1% (active)	-20.7% (active)	8.47% (active)	-40.6% (active)	-25.5% (active)	-73.7% (active)
CCCC(=O)O[C@@H]1C[C@H]2C[C@@H](O[C@@H]3O[C@@H](C)[C@@H](O)[C@@H](O)[C@H]3OC)C[C@@H](C[C@@H](C)/C=C/C=C\C[C@@H]3O[C@@H](C[C@@H]3C)[C@@H](O)C[C@H]3C[C@@]1(O)C(=O)O3)O2	25.9%	33.3%	88.4%	64.8%	47.3%	91.6%	21%	46.4%	76.6%	39.4%	48.8%	21.2%	64.7%	86.4%	72.1%	80.1%	7.39% (active)	67.6%	9.61% (active)	69.8%
Cn1cccc1C1CC(=O)N(CCC[Se]C#N)C1=O (stereo not given)	-25.4% (active)	-46.1% (active)	11.1%	-75.7% (active)	-0.959% (active)	-40.8% (active)	23.5%	-38.6% (active)	-73.2% (active)	70.1%	-76% (active)	16.2%	-30.1% (active)	-45.3% (active)	-48.7% (active)	-31.8% (active)	-58.2% (active)	-81.2% (active)	-70.6% (active)	4.09% (active)
CC(CO)NC1CCCCC1 (stereo not given)	103%	119%	102%	102%	108%	78%	103%	102%	100%	113%	105%	104%	103%	91.2%	114%	108%	113%	91.8%	104%	102%
CC12CCC3C(CCC4Cc5[nH]c6ccccc6c5CC43C)C1CCC2O (stereo not given)	49.3%	41.3%	43%	62.8%	5.72% (active)	63.4%	26.4%	41.5%	33.5%	45%	-21.2% (active)	5.1% (active)	48.3%	37.1%	-13.8% (active)	47.5%	-10.7% (active)	9.54% (active)	74.1%	20.6%
CC(=O)[O][Hg][O]C(C)=O	98.4%	118%	89.6%	100%	101%	142%	-73.9% (active)	103%	103%	88.5%	94.8%	29.7%	54.3%	110%	98.2%	96.6%	90.3%	108%	90.8%	88.3%
CC(=O)O[C@H](C[C@H](C(C)C)N(C)C(=O)[C@@H](NC(=O)[C@H]1CCCCN1C)C(C)C)c1nc(C(=O)N[C@@H](Cc2ccccc2)C[C@H](C)C(=O)O)c(C)s1	35.9%	52.6%	52.8%	32.1%	7.72% (active)	25.6%	-4.18% (active)	11.9%	26.1%	-62.6% (active)	21.8%	14%	58.5%	23.5%	53.9%	29.7%	15.9%	4.22% (active)	46.3%	6.5% (active)
CC[C@H](C)[C@H](NC(=O)[C@H]1CCCCN1C)C(=O)N(C)[C@H](C[C@@H](O)c1nc(C(=O)N[C@@H](Cc2ccccc2)C[C@H](C)C(=O)O)cs1)C(C)C	94.8%	99%	105%	82.4%	95.6%	57.8%	-18% (active)	87.1%	90.2%	83.6%	112%	42.1%	77.6%	95.2%	96.9%	88.2%	90.6%	83.6%	76.1%	64.5%
CNC(=O)Oc1ccc2c(c1)OCO2	103%	103%	107%	102%	106%	108%	103%	100%	107%	103%	108%	90.1%	104%	101%	113%	102%	101%	102%	102%	107%
C[C@@]12CC[C@@H](O)C[C@@H]1CC[C@H]1[C@H]2CC[C@@]2(C)[C@H](c3ccc(=O)oc3)CC[C@@]12O	-50% (active)	-91.9% (active)	-45.3% (active)	-75.3% (active)	-78.7% (active)	-13.1% (active)	-26% (active)	-61.9% (active)	-51.1% (active)	-68.1% (active)	-97.4% (active)	0.291% (active)	-45.4% (active)	-33.9% (active)	-39.9% (active)	-73.1% (active)	-84.5% (active)	-85.4% (active)	-78.8% (active)	-50.7% (active)
COc1ccc2c(c1)c(C1(O)CC(CSC#N)OC1=O)cn2C(=O)c1ccc(Cl)cc1 (stereo not given)	89.3%	94.8%	73.5%	104%	104%	109%	95.9%	98.6%	102%	127%	114%	98.5%	81.9%	92.9%	114%	106%	90.2%	96.3%	95.5%	96.4%
O=C(Nc1ccncc1F)c1cn(CC2CC2)c2ccccc12	101%	83.7%	109%	108%	101%	123%	92.3%	98.5%	97.6%	112%	114%	95.7%	119%	109%	103%	105%	100%	110%	108%	108%
NC(CCl)CCl	104%	94.6%	102%	-100% (active)	110%	109%	100%	102%	107%	-100% (active)	105%	116%	92.6%	102%	107%	103%	93.9%	95.1%	102%	94.6%
